Rows were chosen to be rich in hits. Some 3.1% of all compounds tested hit in one or more screens of this group.
D3 antag: antagonists of human D3 dopamine receptor. AID 652054. max response, negative = inhibition, %. 2.5% of 360,000 active. P35462. D3R cells, DiscoveRx beta-arrestin luminescence, antagonist mode; stronger effect = lower value; in the data active = max response below about -50%; inconclusive = no clear call, values can overlap the other calls; note: % is set by controls: 0 for no effect and ±100 for the full control effect
Target sequence (P35462 whole entry, looked up): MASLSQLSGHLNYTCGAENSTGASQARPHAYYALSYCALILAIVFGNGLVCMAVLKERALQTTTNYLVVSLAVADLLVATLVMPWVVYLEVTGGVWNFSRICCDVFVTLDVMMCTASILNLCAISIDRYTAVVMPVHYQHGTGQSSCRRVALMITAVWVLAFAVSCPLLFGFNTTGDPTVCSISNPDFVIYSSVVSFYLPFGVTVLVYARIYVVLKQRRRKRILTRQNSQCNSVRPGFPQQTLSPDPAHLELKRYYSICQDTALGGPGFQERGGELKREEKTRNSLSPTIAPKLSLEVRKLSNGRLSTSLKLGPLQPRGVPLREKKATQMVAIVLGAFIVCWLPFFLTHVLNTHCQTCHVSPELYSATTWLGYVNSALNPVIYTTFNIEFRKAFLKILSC
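Cells plated overnight at 1500 cells/well, then exposed to library compounds with dopamine controls for 90 minutes at 37 degrees C. DiscoveRx reagent added for 30–60 minutes at room temperature; luminescence read, quantitative HTS format.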
RGS4 inhibitor: inhibitors of human regulator of G protein signaling 4; P49798; Transcreener GDP fluorescence polarization, RGS4-accelerated GTP hydrolysis; Potency, µM (series often up to 114 µM), without a hit: top-dose activity change, negative = inhibition, usual class: inhibitors; 0.039% of 390,000 active; active = well fitted inhibition curve with a large enough effect; inconclusive = small, poorly fitted or top-dose-only effect; inactive = no such curve, though single readings can be large or run the other way; note: potency is the fitted concentration of half-maximal effect; % is set by controls: 0 for no effect and ±100 for the full control effect; nearly all actives have a fitted effect of over 75% in size
Target sequence (P49798 whole entry, looked up): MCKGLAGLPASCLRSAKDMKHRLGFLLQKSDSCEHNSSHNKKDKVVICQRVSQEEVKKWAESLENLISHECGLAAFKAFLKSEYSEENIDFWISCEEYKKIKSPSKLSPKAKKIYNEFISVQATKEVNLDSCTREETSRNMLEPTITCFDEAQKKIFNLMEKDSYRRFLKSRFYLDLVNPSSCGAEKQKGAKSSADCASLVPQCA
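MLSMR compounds (23 nl, pin-transferred) preincubated 10 min at room temperature with a 500nM (2x) first reagent, then RGS4 at 900nM (2x) plus Transcreener GDP mix added; fluorescence polarization (620/688 nm) read before and after 90 min at 30 °C.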
uPA surface inh: inhibitors of cell surface uPA generation. AID 540303. 0.31% of 330,000 active. cell surface uPA generation assay, qHTS. Potency, µM (highest dose often 38.3 µM), inactives show at the highest dose activity change, negative = inhibition, usual class: inhibitors; active = well fitted inhibition curve with a large enough effect; inconclusive = small, poorly fitted or top-dose-only effect; inactive = no such curve, though single readings can be large or run the other way; tested in mouse RAW 264.7 cells; note: potency is the fitted concentration of half-maximal effect; % is set by controls: 0 for no effect and ±100 for the full control effect; nearly all actives have a fitted effect of over 55% in size
DRD3 agonist: activates the human D3 dopamine receptor | P35462 | D3R DiscoveRx beta-arrestin cells, luminescence, 90 min | max activation, % | 0.58% of 410,000 active | AID 652048; in the data active = max activation above about 30%; note: 0% is about no effect
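Agonist mode: compounds and dopamine controls were applied to plated cells for 90 min at 37 degrees C after an overnight attachment at 1500 cells/well. Luminescent read-out followed 30 - 60 minutes at room temperature with DiscoveRx detection reagent.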
The depositor's hits bear a star; u = inconclusive; x = no result given; [ ] = another dose, or the depositor's remark.

SMILES | D3 antag | RGS4 inhibitor | uPA surface inh | DRD3 agonist
Fc1ccccc1N1CCN(c2ncnc3c2nc2n3CCCCC2)CC1 | x | 1% | x | 7
CN(C)CC/C=C1\c2cc(F)ccc2CSc2ccccc21 | -52* | -2% | u | -43
Clc1cccc(OCCN2CCCC2)c1 | -73* | 27% | 4% | -11
Nc1nc2ncccn2c1-c1ccc(F)cc1 | 2 | x | x | 2
COc1ccc(-c2oc(=O)c3cc(OC)c(OC)cc3c2C(F)(F)F)cc1 | 21 | -16% | -2% | 62*
Cc1nc2c(-c3ccc(F)cc3)cnn2c(N)c1-c1ccccc1 | -1 | -2% | 3.2µM* | -2
COc1cccc(OC2(C)CCN(Cc3ccc(-c4ccccn4)cc3)C2)c1 (configuration not stated) | u | x | x | 2
O=[N+]([O-])c1ccc2c(c1)C(N1CCN(CCO)CC1)Cc1ccc(F)cc1S2 (configuration not stated) | -106* | x | x | -20
CCOc1ccc(C2C(C(N)=O)=C(C)Nc3nc(-c4cccc(Cl)c4)nn32)cc1OC (configuration not stated) | x | -5% | x | -7
CN(CCOc1ccccc1Cl)Cc1ccccc1 | -76* | 10% | u | 5
COc1ccc(Cl)cc1NC(=O)CN(C)C(=O)c1cn2ccccc2n1 | 12 | -2% | 11µM* | 0
CSc1ccc(C(=O)C2CCCN(C(=O)Cc3nonc3C)C2)cc1 (configuration not stated) | -84* | -11% | -4% | 16
CCCS(=O)(=O)c1c(S(=O)(=O)CCC)c2c(C)cccn2c1C(=O)N/N=C/c1cc(O)cc(O)c1 | 42 | 13% | 11µM* | 21
CCOC(=O)C(C)(C)N(Cc1ccccc1C)S(=O)(=O)c1ccc(Cl)c([N+](=O)[O-])c1 | -50* | -24% | -12% | -3
CCOc1ccc(C(=O)NCC(=O)NCCSc2ccc(Br)cc2)cc1OCC | u | u | 2% | -5
Cc1nn(CC(=O)NCCCN2CCC(Cc3ccccc3)CC2)c(=O)c2cc(-c3ccccc3)nn12 | -88* | 19% | 5% | 3
COc1cc(C(=O)NCCc2csc(-c3ccc(Cl)cc3)n2)cc(OC)c1OC | x | -4% | x | 41*
O=C(NCc1ccncc1)c1cn(-c2ccccc2)nc1-c1cccnc1 | -2 | -8% | 7% | -1
CCC(=NCc1ccco1)c1c(C(F)(F)F)[nH]n(-c2nc3ccccc3s2)c1=O | -12 | -9% | -3% | -6
CC(C)CNC(=S)NC1CC2CCCC(C1)N2C1CCCCC1 (configuration not stated) | u | -2% | 11% | -19
CC(=O)Nc1ccc(NC(=O)C2CCN(S(C)(=O)=O)CC2)cc1 | 45 | x | x | 6
N/C(=N\OC(=O)/C=C/c1ccccc1Cl)c1ccccn1 | 3 | -4%[11.4 µM] | 3.5µM* | 4
COc1cc(NC(C)CCCN)c2ncccc2c1 (configuration not stated) | -68* | -6% | -6% | 2
CCN(CC)C(=O)[C@H]1CC(CC(=O)NCCc2ccccn2)C(=O)N2CCc3c([nH]c4ccc(OC)cc34)[C@]12C (some centres not stated) | -19 | 14% | -14% | -33
O=C1C(=Cc2ccccn2)CCc2ccccc21 | -67* | x | x | -15
SMILES | D3 antag | RGS4 inhibitor | uPA surface inh | DRD3 agonist
O=C(N/N=C/c1ccccn1)c1cc([N+](=O)[O-])cc([N+](=O)[O-])c1 | -78* | 7% | -9% | -13
COc1cc2[nH]c(-c3ccc(C)cc3)cc(=O)c2cc1OC | -112* | -32% | -24% | -68
COC(=O)COc1cccc2c(=O)n(CC(=O)NCc3ccc(F)cc3)ccc12 | u | 5% | 0.63µM* | -10
CC(C)(C)OC(=O)NCCCCCNC(=O)c1[nH]cnc1C(=O)Nc1ccc(Cl)cc1 | 76 | -3% | 6.3µM* | 28
COc1ccccc1NC(=O)CSC(N)=O | -107* | u | -6% | 4
O=C(c1cccc(F)c1)N1CCC(N2CCCCCC2)CC1 | -74* | -10% | 8% | 3
O=C(Nc1cccnc1)c1ccc([N+](=O)[O-])s1 | 37 | -18% | 4.5µM* | -1
COc1ccc(C(CC(=O)O)NC(=O)c2ccccc2)cc1OC (configuration not stated) | -60* | -22% | 0% | -12
CCOc1ccccc1NC(=O)CN1C(=O)CC(c2ccco2)Sc2ccccc21 (configuration not stated) | x | -4% | x | 3
COc1cc(N=Nc2ccc(Br)cc2)cc(C=O)c1O | -75* | x | x | -3
CCCC(=O)Nc1ccc2nc(SCc3ccc(C)cc3)sc2c1 | x | -11% | x | 6
N#Cc1nc(N2CCCC2)nc(N(c2ccccc2)c2ccccc2)n1 | x | -3% | x | x
Cc1ccc(-c2cc(C(F)(F)F)n3nc(C(=O)Nc4ccc(Cl)cc4Cl)cc3n2)cc1 | x | 16% | x | 6
CCOc1ccc2[nH]c(=O)c(CN(Cc3cccs3)Cc3nnnn3C(C)(C)CC)cc2c1 | 21 | 21% | -2% | 31*
Nc1nc(N)nc(-c2cc(O)ccc2O)n1 | 7 | 0% | 3% | 18
Cc1nc([N+](=O)[O-])c(NCCO)n1Cc1ccccc1 | 8 | -28% | 0% | 8
Cc1c(C(=O)Nc2ccc(Br)cc2F)sc2ncnc(N(C)C3CCCCC3)c12 | x | 10% | x | -5
Oc1ccc(Cl)cc1N=Cc1sc2ccccc2c1Cl | -16 | 2% | -14% | 3
O=C(Nc1ccc(Cl)cc1)Nc1ccc2c(c1)N1CCN=C1S2 | -1 | 1%[11.4 µM] | -3% | -5
Cc1cc(C)cc(OC(=O)CS(=O)c2ccc(C(F)(F)F)cc2[N+](=O)[O-])c1 (configuration not stated) | -73* | -29% | -10% | -9
CN(C)Cc1c(O)ccc2c3c(c(=O)oc12)CCCCC3 | 16 | 8% | 5% | 5
O=C(Cn1cc(S(=O)(=O)Cc2ccc(F)cc2)c2ccccc21)NCc1ccccc1 | x | -14% | x | -15
CCN(C(=O)c1sc2nc3n(c(=O)c2c1C)CCCC3)c1ccccc1F | x | 1% | x | -13
CC(NC(=O)C12CC3CC(CC(C3)C1)C2)c1ccc2c(c1)OCCO2 (configuration not stated) | 33 | -17% | x | 32*
COc1cccc2c(SCC(=O)N/N=C/c3ccc(O)c(O)c3)cc(C)nc12 | 5 | -2% | -10% | 31*
SMILES | D3 antag | RGS4 inhibitor | uPA surface inh | DRD3 agonist
COc1ccc(N(C)C(=O)CCn2cnc3onc(-c4ccc(F)cc4)c3c2=O)c(OC)c1 | x | -14% | x | -8
CC(=O)NC(c1ccc(C(C)C)cc1)c1c(O)ccc2ccccc12 (configuration not stated) | 71 | -2% | 6% | -13
Cc1noc(C)c1C(=O)Nc1nc2ccc(S(C)(=O)=O)cc2s1 | 13 | 3% | 5µM* | 12
NC(=O)c1c(NC(=O)CS(=O)(=O)c2ccc(Cl)cc2)sc2c1CCCCC2 | x | -28% | x | 5
OC(COc1ccc(Cl)cc1)CN1CCC(Cc2ccccc2)CC1 (configuration not stated) | -76* | 0% | -13% | -11
CCOC(=O)c1c(C)n(-c2ccccc2)c2ccc(OC(=O)c3cc(OC)cc(OC)c3)cc12 | x | 3% | x | 10

Assay outcomes as filed in PubChem.
